CtBP-E1A inh = qHTS Assay for Inhibitors of the CtBP/E1A Interaction | AlphaScreen GST-E1A/His-CtBP binding, 1536-well; active compounds read low | CtBP / adenovirus E1A interaction (AlphaScreen) | 340,000 tested, 0.49% active | activity change, % (test concentration not listed); in the data active = activity change below about -65%; inconclusive = mostly about -30% to -63%
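AlphaScreen with 125 nM GST-E1A and 125 nM His-CtBP (5X stocks) in Tris pH 8.0, 300 mM NaCl, BSA, Tween 20, TCEP. Compounds preincubated 2 h at 37 deg C, then glutathione donor/nickel acceptor beads added for 1 h at 37 deg C in dark.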
HP1b binding inh = HTS for Inhibitors of HP1-beta Chromodomain Interactions with Methylated Histone Tails; AlphaScreen HP1-beta / biotin-H3K9me3 peptide binding; Chromobox protein homolog 1 (Homo sapiens), P83916; Potency, µM (doses to about 114 µM), usual class: inhibitors; AID 540317, 2011; 390,000 tested, 0.56% active; note: nearly all actives have a fitted effect of over 70% in size
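AlphaScreen: HP1-beta (50 nM) preformed 30 min with biotin-H3(1-18)K9me3 peptide (50 nM) in PBS pH 7.4, 0.01% Tween-20. Compound added for 30 min at RT, then streptavidin donor/nickel chelate acceptor beads (10 ug/mL) for 30 min.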
BAZ2B block = qHTS Assay for Inhibitors of BAZ2B; Bromodomain adjacent to zinc finger domain protein 2B (Homo sapiens), Q9UIF8; AlphaScreen BAZ2B-H3K14Ac peptide displacement; Potency, µM (highest dose often 114 µM), actives largely listed as inhibitors; 360,000 tested, 4.4% active; AID 504333, 2011; note: nearly all actives have a fitted effect of over 60% in size
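AlphaScreen displacement of biotin-H3(5-23)K14Ac peptide (50 nM final) from BAZ2B (50 nM final) in PBS pH 7.4, 0.01% Tween-20; complex preformed 30 min RT, then compounds (top 110 uM) 30 min RT, beads 20 min dark.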
Six1-Eya2 inh = qHTS Assay for Inhibitors of the Six1/Eya2 Interaction | Homeobox protein SIX1 (Homo sapiens) + Protein phosphatase EYA2 (Homo sapiens), … | AlphaScreen GST-Six1/His-Eya2 binding, biochemical; active compounds read low | activity change, % (concentration not given with the values) | 360,000 tested, 0.56% active; in the data active = activity change below about -65%; inconclusive = mostly about -30% to -63%
Target sequence (O00167 whole entry, looked up): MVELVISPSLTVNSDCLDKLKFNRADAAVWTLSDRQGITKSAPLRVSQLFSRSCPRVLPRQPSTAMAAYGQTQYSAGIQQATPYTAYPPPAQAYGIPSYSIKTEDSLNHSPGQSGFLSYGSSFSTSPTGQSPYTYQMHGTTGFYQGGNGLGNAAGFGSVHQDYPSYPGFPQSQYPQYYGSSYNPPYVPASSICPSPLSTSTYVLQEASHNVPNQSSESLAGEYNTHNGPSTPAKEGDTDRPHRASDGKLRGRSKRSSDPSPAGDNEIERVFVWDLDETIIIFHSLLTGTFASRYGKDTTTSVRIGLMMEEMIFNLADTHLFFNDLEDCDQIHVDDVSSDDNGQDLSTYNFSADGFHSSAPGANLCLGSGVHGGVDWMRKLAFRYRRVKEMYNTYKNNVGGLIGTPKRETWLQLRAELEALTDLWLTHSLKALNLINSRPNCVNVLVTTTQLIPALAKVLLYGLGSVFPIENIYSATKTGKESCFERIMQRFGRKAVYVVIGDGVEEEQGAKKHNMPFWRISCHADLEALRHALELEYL
Target sequence (Q15475 whole entry, looked up): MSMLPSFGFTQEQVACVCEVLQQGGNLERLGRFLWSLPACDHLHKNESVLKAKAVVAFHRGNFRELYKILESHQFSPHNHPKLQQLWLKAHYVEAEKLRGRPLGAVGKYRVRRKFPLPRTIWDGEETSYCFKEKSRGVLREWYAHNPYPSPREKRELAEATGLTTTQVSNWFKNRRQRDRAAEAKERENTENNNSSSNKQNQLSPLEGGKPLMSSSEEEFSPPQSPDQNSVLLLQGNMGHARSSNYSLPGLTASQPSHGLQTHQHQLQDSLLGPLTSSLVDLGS
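Compounds are tested against tagged Six1 and Eya2 proteins bridged by glutathione donor and nickel acceptor beads; after a one-hour incubation at 37 °C without light, AlphaScreen emission is recorded.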
JMJD2A Tudor = qHTS Assay for Inhibitors of JMJD2A-Tudor Domain | Lysine-specific demethylase 4A (Homo sapiens), O75164 | AlphaScreen JMJD2A-Tudor / H3K4me3 peptide binding | Potency, µM (highest dose often 114 µM), usual class: inhibitors | 390,000 tested, 4.4% active | AID 504339, 2011; note: nearly all actives have a fitted effect of over 50% in size
G9a block = qHTS Assay for Inhibitors of Histone Lysine Methyltransferase G9a. Histone-lysine N-methyltransferase EHMT2 (Homo sapiens), Q96KQ7. G9a H3K9 monomethylation, AlphaScreen, 2 h. Potency, µM (titrated, usually from 102 µM), actives largely listed as inhibitors. 350,000 tested, 8.8% active; note: nearly all actives have a fitted effect of over 75% in size
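Quantitative HTS format: methyltransferase activity on a biotin-tagged H3K9 peptide is measured by AlphaScreen, using a rabbit anti-monomethyl-H3K9 antibody with streptavidin donor and anti-IgG acceptor beads. Final levels are 20 nM enzyme, 500 nM peptide, 20 uM SAM; 2 h RT.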
Numbers stand for hits; 0 = inactive; ? = inconclusive; - = no result shown; ! = repeats disagree; [ ] = remark or other dose. Only some compounds are listed: those with a hit (about 10% of all), similar ones and a draw of the others. Unless noted, calls come from the whole dose curve; as a rule, active = well fitted inhibition curve with a large enough effect; inconclusive = small, poorly fitted or top-dose-only effect; inactive = no such curve, though single readings can be large or run the other way.

SMILES	CtBP-E1A inh	HP1b binding inh	BAZ2B block	Six1-Eya2 inh	JMJD2A Tudor	G9a block
Cc1ccc2[nH]cc(C(=O)CN3CCN(c4ccccn4)CC3)c2c1	0	0	0	0	0	50.1µM
Clc1ccccc1-c1nn2c(-c3ccncc3)nnc2s1	0	?	0	0	?	3.16µM
Nc1csnc1C(=O)O	0	0	?	0	20µM	31.6µM
O=c1c2c(nc3c(-c4ccc(Cl)cc4)c[nH]n13)CCC2	-	?	0	0	0[11.4 µM]	56µM
COc1ccc(OC)c(CN2CCC(C(=O)N3CCOCC3)CC2)c1	0	?	?	0	2.2µM	10µM
O=C(Nc1ccc([N+](=O)[O-])cc1)Nc1nc(-c2ccc(Cl)s2)cs1	0	0	0	0	0	15.8µM
O=C(NNS(=O)(=O)c1ccccc1[N+](=O)[O-])c1cccc(Cl)c1	0	0	0	0	28.2µM	?
O=C(Nc1ccccc1C(=O)O)c1cccc(NC(=O)c2ccccc2Br)c1	0	0	0	0	0	0
COc1ccc(N2CCN(c3c4c(nc5nncn35)CCC4)CC2)cc1	-	0	0	-	0	?
COc1ccc(NS(=O)(=O)c2ccc3[nH]c4c(c3c2)CCCC4)cc1Cl	-	0	?	-	?	0
Cc1ccc(Cn2c(SCCN3CCCCC3)nc3c2c(=O)[nH]c(=O)n3C)cc1	0	0	0	0	0	25.1µM
Nc1nc2ncc(C(=O)c3cc(Cl)cc(Cl)c3O)cc2s1	-72	?	0	?	?	50µM
C#CCN(Cc1ccco1)C(=O)c1cc(COc2ccc(F)cc2Cl)on1	-	0	71µM	0	0[11.4 µM]	-
CC(C)=CC(=O)Nc1ccc(Cl)cc1	0	0	0	0	0	0
COc1ccccc1N(CC(=O)Nc1ccccc1C(F)(F)F)S(=O)(=O)c1cccs1	-	0	-	0	0	-
COc1ccc2nc(C)cc(Nc3ccc(N4CCOCC4)cc3)c2c1	0	0	?	?	?	?
Cc1cccc(-c2c3c(=O)n(C)c(=O)n(C)c3cn2-c2cc(N)c(Cl)cc2Cl)c1	-	0	?	-	?	?
Cc1cccc(-n2ncc3c(N4CCN(c5ccccc5)CC4)ncnc32)c1	-	0	0	-	16µM	0
CN(C)CCCN(C(=O)c1ccc(S(=O)(=O)N2CCc3ccccc32)cc1)c1nc2c(Cl)cccc2s1	?	0	?	?	?	39.8µM
Cc1ccc2nc(-c3ccc4c(c3)OCCO4)cn2c1	0	0	0	0	0	0
COc1ccc(N2CCN(c3ccc(N4C(=O)CC(C)C4=O)cc3[N+](=O)[O-])CC2)cc1 (stereo not drawn)	0	0	?	0	?	40µM
CCN1C(=O)[C@H]2[C@@H](c3ccc(-c4ccc(OC)cc4)cc3)N[C@@](C)(C(=O)OC)[C@H]2C1=O	0	0	0	0	0	0[2.33 µM]
C#CCOCCOCCOCCNc1nc(N2CCN(C(=O)[C@H](CCCCN)n3cc([C@@H](N)CC(C)C)nn3)CC2)nc(N2CCN(C(=O)[C@H](Cc3cc4ccccc4[nH]3)n3cc([C@@H](N)Cc4ccc(O)cc4)nn3)CC2)n1	0	0	0	0	18µM	0
O=C(NC1CCCC1)c1ccc(CSc2nc3cccnc3n2Cc2ccccc2F)cc1	-	0	0	-	0	?
COc1ccccc1-c1nnc(SCC(=O)NNC(=O)c2ccccc2F)n1C	0	0	0	0	0	0[12.7 µM]
SMILES	CtBP-E1A inh	HP1b binding inh	BAZ2B block	Six1-Eya2 inh	JMJD2A Tudor	G9a block
CCOc1ccc(OCC)c(C2C(C#N)=C(N)N(c3cccnc3)C3=C2C(=O)CC(C)(C)C3)c1 (stereo not drawn)	0	0	?	0	0	50µM
Cc1c(Cc2ccccc2)c(=O)oc2cc(OCC(=O)N3CCC(C(N)=O)CC3)ccc12	0	0	0	0	0	0[12.7 µM]
O=C1CCc2cc(S(=O)(=O)Nc3cccc(B(O)O)c3)ccc2N1	-	-	-	-	0	-
CC(C)(C)c1ccc(OCC(=O)NCCN2CCCC2)cc1	0	0	0	0	0	0[12.7 µM]
COc1ccc(-n2c(SCC(=O)Nc3ccc(C(=O)O)cc3)nnc2-c2cccs2)cc1	0	0	0	0	79.4µM	?
CC1CCCCC1NCC#CCOc1ccc(Cl)cc1 (stereo not drawn)	-	?	50.1µM	0	20µM	14.1µM
CC1(C)Oc2ccc3ccc(=O)oc3c2-c2cnoc21	0	0	50µM	0	?	?
COCCn1c(SCC(=O)NC2CCCC2)nnc1C(C)C	0	0	0	0	0	0
O=Cc1coc2ccc3ccccc3c2c1=O	0	0	0	0	?	50µM
COc1ccc(C(=O)c2sc(Nc3cc(Cl)ccc3C)nc2N)cc1OC	-	0	?	-	22µM	0
Cc1cc(/C=C(/C#N)c2nc3ccccc3[nH]2)c(C)n1-c1cccc([N+](=O)[O-])c1	?	0	?	0	89µM	11µM
CC(C)OCCCNC(=O)CN1C(=O)c2cccc3cccc1c23	0	0	0	0	0	0
Cc1cc(-c2n[nH]c(=S)n2Cc2ccco2)nn1C	0	0	0	0	6.31µM	8.91µM
CCOC(=O)C1C(c2ccc3c(c2)OCO3)NC(=O)NC1(O)C(F)(F)F (stereo not drawn)	0	0	0	0	18µM	0[2.33 µM]
CCOC(=O)c1c(C)[nH]c(C)c1S(=O)(=O)N1CCN(c2ccccc2OC)CC1	-	0	0	-	0	0
Cc1ccccc1NC(=O)NC1(C(=O)N2CCC(C(N)=O)CC2)CCCCC1	0	0	0	0	0	0
Cc1cc2nc(-c3cccc(NC(=O)c4cccc5ccccc45)c3)oc2cc1C	-	0	0	-	0	0
CN(C(=O)COC(=O)c1ccccc1NCc1ccco1)c1c(N)n(Cc2ccccc2)c(=O)[nH]c1=O	0	0	0	0	0	?
CCc1nn2c(=O)cc(NC3CNC3)nc2s1	-	-	-	-	0	-
Cc1ccc2nc(NC(=O)CNS(=O)(=O)c3ccc(Br)s3)sc2c1	0	0	0	0	50µM	?
O=C(NCCCN1CCN(c2ccccc2)CC1)c1nnc(Cc2c(F)cccc2Cl)o1	-	0	?	-	?	0
O=C1c2ccccc2C(=O)c2c1cccc2N1CCCC1	-89	?	5µM	-87	5µM	4µM
CC(=O)OCC1=C(C(=O)O)N2C(=O)C(NC(=O)C(C)Cn3nc(C)c(Cl)c3C)C2SC1 (stereo not drawn)	0	0	56.2µM	0	0	39.8µM
N#Cc1cc2c(OCC(O)CN3CCN(C(c4ccccc4)c4ccccc4)CC3)cccc2[nH]1 (stereo not drawn)	-	-	-	-	-	0
Cc1ccc(NC(=O)COC(=O)c2ccc(S(=O)(=O)NCc3ccco3)cc2)cc1	0	0	0	0	0	0[12.7 µM]
CCCCOc1ccc(/C(O)=C2/C(=O)C(=O)N(CCCOC)C2c2ccncc2)cc1 (stereo not drawn)	0	0	0	0	0	0[12.7 µM]
Cc1cccc(-c2n[nH]c(=S)n2/N=C/c2ccc(C)o2)c1	0	0	0	0	7.9µM	2µM
COc1cc2nc(=S)n3[nH]c(CCn4nc(C)cc4C)nc3c2cc1OC	?	0	0	0	0	1µM
